# ROMK mod = ROMK potassium channel modulators, primary screen, cell-based, thallium flux, MLSMR library; ATP-sensitive inward rectifier potassium channel 1 (Homo sapiens), P48048; Tet-inducible ROMK, thallium flux fluorescence; actives lie on both sides; B-score at 10 µM; 2% of 130,000 active;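 active = signal ratio slope over the read window, or its plate-corrected B-score, at least 3 SD from the plate mean, either direction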;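 also: B-score of the F/F0 ratio slope over 7 to 12 s after thallium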
# PERK inhibitor = block of dimerizer-induced PERK translation repression, primary screen, PERK inhibitor project, CHO PERK-DD cells, SEAP luminescence, HTS. Eukaryotic translation initiation factor 2-alpha kinase 3 (Homo sapiens), Q9NZJ5. CHO PERK-DD fusion, SEAP luminescence translation reporter. inhibition, % at 5.6 µM. 0.17% of 220,000 active;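 active = inhibition above the mean inhibition of all tested compounds plus 3 SD, set separately per screening campaign, cut at about 2.9% in these data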;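 also: PERK kinase domain activated by AP20187 dimerizer at 100 nM; 0% = DMSO with dimerizer and 100% = rapamycin at 8.4 µM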
# Target sequence (Q9NZJ5 whole entry, looked up, the tested form may be a part): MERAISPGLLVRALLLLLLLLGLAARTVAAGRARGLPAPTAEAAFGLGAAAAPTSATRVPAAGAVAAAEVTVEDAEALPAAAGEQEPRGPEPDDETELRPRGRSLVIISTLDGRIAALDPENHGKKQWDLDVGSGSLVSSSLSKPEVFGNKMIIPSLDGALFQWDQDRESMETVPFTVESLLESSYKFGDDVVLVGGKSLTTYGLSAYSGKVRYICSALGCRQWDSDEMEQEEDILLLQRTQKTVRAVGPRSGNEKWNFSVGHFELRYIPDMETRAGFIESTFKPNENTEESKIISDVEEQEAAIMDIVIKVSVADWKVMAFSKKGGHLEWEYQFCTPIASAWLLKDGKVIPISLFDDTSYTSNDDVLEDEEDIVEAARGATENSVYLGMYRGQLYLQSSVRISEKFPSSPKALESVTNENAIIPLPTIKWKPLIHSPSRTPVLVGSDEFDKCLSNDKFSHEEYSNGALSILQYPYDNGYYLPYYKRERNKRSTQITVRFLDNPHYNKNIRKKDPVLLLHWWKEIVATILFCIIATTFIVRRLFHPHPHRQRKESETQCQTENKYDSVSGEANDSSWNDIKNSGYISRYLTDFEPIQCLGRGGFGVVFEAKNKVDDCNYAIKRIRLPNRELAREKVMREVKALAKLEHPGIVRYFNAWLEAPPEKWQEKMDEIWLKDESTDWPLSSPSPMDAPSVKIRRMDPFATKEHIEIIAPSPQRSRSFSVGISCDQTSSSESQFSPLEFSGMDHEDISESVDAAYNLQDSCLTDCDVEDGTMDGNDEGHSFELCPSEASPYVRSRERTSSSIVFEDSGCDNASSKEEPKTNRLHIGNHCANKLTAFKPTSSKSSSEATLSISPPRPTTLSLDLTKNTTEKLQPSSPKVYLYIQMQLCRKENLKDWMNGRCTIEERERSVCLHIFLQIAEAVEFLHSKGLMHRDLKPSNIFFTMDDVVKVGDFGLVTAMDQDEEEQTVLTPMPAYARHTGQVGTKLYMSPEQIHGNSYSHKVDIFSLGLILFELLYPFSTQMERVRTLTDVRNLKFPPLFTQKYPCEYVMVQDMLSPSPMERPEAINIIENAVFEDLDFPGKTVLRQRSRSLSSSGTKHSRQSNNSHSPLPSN
# WT yeast gro inh = growth inhibition of WT strain, primary screen, mitochondrial fusion inhibitor project, WT and mutant strains, chemical genetic | 2.1% of 190,000 active | mitochondrial fusion phenotypic screen | inhibition, % at 10 µM; in the data active = inhibition above about 58%; tested in S. cerevisiae
# Arbovirus anti = antivirals against arbovirus infection, primary screen, cell-based, full library, 10K replicate subset; arbovirus infection cell-based antiviral screen; inhibition, % at 10 µM; 0.37% of 200,000 active; AID 1251, 2008; in the data active = inhibition above about 30%
# Active calls of the source: *; x = no result given. Only some compounds are listed: those with a hit (about 3.3% of all), similar ones and a draw of the others.
SMILES,ROMK mod,PERK inhibitor,WT yeast gro inh,Arbovirus anti
Cc1ccc(NS(=O)(=O)c2ccc(NC(=O)c3cccs3)cc2)cc1,x,0,4,-1
CN(C(=O)c1coc(=O)c2ccccc12)c1ccc(Br)cc1,0.011,2,3,40*
COC(=O)CCC(=O)COc1ccc(OC)cc1C#N,-0.39,1,91*,6
COc1ccccc1/C=N/NC(=S)NCc1ccco1,-0.19,1,x,x
COc1ccc(CN(C(=O)c2cc3ccccc3oc2=O)C2CCCCC2)cc1OC,x,-2,-3,103*
COc1ccc(CNC(=O)Nc2cccc3ccccc23)cc1,1.7,1,13,-11
O=C(O)CCCN1C(=O)/C(=C\c2ccc(-c3nc4ccccc4s3)o2)SC1=S,-0.009,3,x,x
CC1CCN(S(=O)(=O)c2ccc(S(=O)(=O)N3CCCN(Cc4ccccc4)C3)cc2)CC1,x,0,x,x
CC(=O)C1=C(C)NC(C)=C(C(C)=O)C1c1ccccc1,0.7,1,-12,0
Cc1ccc(-c2nnc(SCC(=O)n3c4c(c5ccccc53)CCCC4)o2)cc1,0.91,3.0*,17,6
COc1ccc(-c2nnc(SCc3nnc(-c4ccccc4)o3)n2C)cc1OC,0.11,-1,-5,1
S=C(NCC1CCCCC1)Nc1cccnc1,0.4,1,5,2
CN(C)c1ccc(/C=N/NC(=S)NCc2ccccc2)cc1,0.0071,-1,70*,-5
O=C(CCc1ccccc1)NCC(=O)N/N=C/c1ccc(O)cc1O,x,3.4*,x,x
O=C(Nc1cccnc1)Nc1cc(Cl)cc(Cl)c1,0.45,2,77*,-26
Cn1c(/C=N/Nc2nc3ccccc3[nH]2)nc2ccccc21,0.44,-1,64,-27
CC(C)OCCCn1c(SCC(=O)N2CCc3ccccc32)nc2ccccc2c1=O,x,-1,-8,4
COc1ccccc1N(CC(O)Cn1c(C)nc2ccccc21)S(=O)(=O)c1ccccc1 (centres undefined),-0.023,-1,11,8
O=C(N/N=C/c1c(O)n(Cc2ccccc2)c(=O)c2ccccc12)c1cccnc1,-4.4*,0,-4,-24
CCCCCCCC(=O)NNC(=O)c1c(O)c2ccccc2n(CCC)c1=O,x,0,7,-11
COc1cccc(NC(=S)NCCC(c2ccccc2)c2ccccc2)c1,x,1,76*,-44
COc1ccc(-c2csc(NC(=O)CSc3nc(C)cs3)n2)cc1,-0.0037,3.6*,-18,3
Cn1cnc([N+](=O)[O-])c1SCCO,x,0,x,x
CN(C)c1nc(N(C)C)n(Cc2c(Cl)cccc2Cl)n1,x,-1,4,-1
N#Cc1c(SCc2cccc(Cl)c2)sc(C(=O)c2ccccc2)c1N,x,0,33,48*
SMILES,ROMK mod,PERK inhibitor,WT yeast gro inh,Arbovirus anti
COc1ccc(N=NC2=C(O)CC(C)(C)CC2=O)c(OC)c1,x,0,-5,-24
COc1ccccc1NC(=S)NCCc1ccccc1,x,1,1,6
CCC(/C=C1\Sc2ccc(OC)cc2N1CCO)=C\c1sc2ccc(OC)cc2[n+]1CCO,-0.42,0,84*,-19
O=C(/C=C/c1ccccc1)c1ccc2c(c1)OCO2,0.046,1,x,x
O=C(/C=C/c1ccc2c(c1)OCCCO2)c1ccccc1O,x,0,67*,-6
Cc1ccc(CSc2nnc([C@@H]3CCCN3C(=O)OC(C)(C)C)o2)cc1,x,0,x,x
CCOC(=O)c1c(C)[nH]c(N=Nc2ccccc2C)c1C,-0.28,-1,77*,-16
COc1ccc(NC(=S)N/N=C/c2cccn2Cc2ccccc2F)cc1,0.21,1,2,-7
CCn1ccnc1CN(C)Cc1cn(-c2cc(C)ccc2C)nc1-c1ccccc1,-1.4,0,61*,-13
CC1Cc2ccccc2N1c1ncnc2c1nnn2Cc1ccccc1 (centres undefined),-0.22,1,65*,-3
S=c1[nH]nc(-c2ccccc2)n1/N=C/c1ccc(-c2ccccc2Cl)o1,1.3,0,58*,-12
Cn1c(=O)[nH]c(=O)c2c1nc(SCCN1CCOCC1)n2CCCc1ccccc1,x,0,15,3
Cc1c(O)nc(SCC(=O)Nc2ccc3c4c(cccc24)CC3)n(-c2ccc(F)cc2)c1=O,1.1,0,2,12
COC(=O)c1ccc(Cn2cc(C(F)(F)F)cc([N+](=O)[O-])c2=O)cc1,0.58,1,15,-14
Cc1ccc(NC(=S)Nc2ccc(OC(F)F)c(Cl)c2)cc1Cl,1.4,1,73*,-9
COC(=O)COc1ccc(-c2ccccc2)cc1C=O,x,1,-5,-8
Nc1nc(-c2ccc3c(c2)OCCO3)cs1,x,0,-4,-6
CCCN1C(=O)/C(=C/c2c(N3CCNC(=O)C3CC(=O)OC)nc3c(C)cccn3c2=O)SC1=S (centres undefined),x,-1,x,x
COc1cc(C2C(C#N)=C(N)Oc3c2ccc2ccccc32)ccc1OCC(=O)Nc1ccc(C)cc1 (centres undefined),-0.54,0,1,-13
COc1ccccc1NC(=S)NCCSc1ccc(C)cc1,x,0,71*,34*
CC(C)N1CCC(=NNC(=O)c2ccc(Br)o2)CC1,2.7*,0,-15,3
CCOc1ccc(-n2c(C)cc(/C=C3/C(=N)N4C(=NC3=O)SN=C4S(C)(=O)=O)c2C)cc1,-0.021,1,-14,42*
Cc1cccc2nc(CSc3ccc(Cl)cc3)cn12,-0.61,0,73*,1
Cc1ccc2nc(-c3ccc(Br)o3)oc(=O)c2c1,1.3,1,8,37*
COc1ccc(-c2nc(=S)c3ccc4ccccc4c3[nH]2)cc1,0.32,1,10,6
SMILES,ROMK mod,PERK inhibitor,WT yeast gro inh,Arbovirus anti
O=C(CCCC(=O)N/N=C/c1ccccc1C(=O)O)N/N=C/c1ccccc1C(=O)O,x,3.5*,x,x
Cc1ccc(C)c(NC(=O)c2ccccc2C(=O)c2ccccc2)c1,1.1,0,63*,-1
O=C(CSc1nnc2c(n1)[nH]c1ccccc12)Nc1ccc(S(=O)(=O)Nc2ncccn2)cc1,-0.0089,0,-3,2
CCNC(=S)N1CCCCC1CO (centres undefined),0.41,1,-11,-5
Cc1ccc(C(=O)NCC(=O)OCC(=O)NCC(F)(F)F)cc1,-0.13,0,-3,4
CCCCNC(=S)N(C)/N=C/c1ccc(F)cc1,-0.31,2,44,4
COC(=O)c1ccccc1NC(=O)CN1CCC(n2nnc3cc(C(F)(F)F)ccc32)CC1,-0.62,-1,10,32*
O=C(COC(=O)Cc1ccc(Br)cc1)NC12CC3CC(CC(C3)C1)C2,-1.1,1,84*,5
CCN(CC)CC(=O)Nc1ccccc1SCC(=O)Nc1ccsc1C(=O)OC,-1.1,0,9,28
COCCNC(=S)N(CCc1c(C)[nH]c2ccc(Cl)cc12)Cc1cccs1,0.59,1,74*,-27
COc1cc(/C=C2\C(=O)ON=C2c2ccccc2)cc(Cl)c1O,-15*,-1,-4,-15
Cc1sc2nc(-c3ccccn3)[nH]c(=O)c2c1-c1ccccc1,-0.87,-1,56,-20

# Compound activity from PubChem.
